Measurements reported in PubChem BioAssay (NCI).
Compounds without any hit were thinned out: in the full panel of roughly 83,000, 20% have a hit.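 Compound tested at a single concentration for 48 hours in 96-well plates; a percent growth value below 10 was scored as active.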 The source made the active and inactive calls.

Key:
Experiment in all cases: NCI-60 one-dose screen, 48 h (100 = growth as untreated, 0 = no growth, -100 = all killed)
Settings in all cases: 10 µM unless noted
SK-MEL-2 melanoma = tested on: SK-MEL-2 melanoma
EKVX NSCLC = tested on: EKVX NSCLC
SN12C renal = tested on: SN12C renal
UO-31 renal = tested on: UO-31 renal
TK-10 renal = tested on: TK-10 renal
ACHN renal = tested on: ACHN renal
CAKI-1 renal = tested on: CAKI-1 renal
A498 renal = tested on: A498 renal
CCRF-CEM leukemia = tested on: CCRF-CEM leukemia
MOLT-4 leukemia = tested on: MOLT-4 leukemia

Measured: growth

O=C(/C=C/Nc1ccc(S(=O)(=O)Nc2ncccn2)cc1)c1ccc(N=Cc2c(O)[nH]c3ccccc23)cc1
inactive: SK-MEL-2 melanoma 118% | EKVX NSCLC 103% | SN12C renal 98.3% | UO-31 renal 92.4% | TK-10 renal 112% | ACHN renal 106% | CAKI-1 renal 94.4% | A498 renal 98.5% | CCRF-CEM leukemia 104% | MOLT-4 leukemia 109%

COc1cc(C(=O)c2cc(C(C)=O)c3ccc(C)cn23)cc(OC)c1OC
inactive: SK-MEL-2 melanoma 37.5% | EKVX NSCLC 46.5% | SN12C renal 42.4% | UO-31 renal 44% | TK-10 renal 76.3% | ACHN renal 51.3% | CAKI-1 renal 34.3% | A498 renal 38.3% | CCRF-CEM leukemia 47.1% | MOLT-4 leukemia 28.5%

Cc1ccc2c(n1)C(=O)C(Cl)=C(Nc1ccccc1C(=O)OC(C)(C)C)C2=O
inactive: SK-MEL-2 melanoma 93.6% | EKVX NSCLC 28% | SN12C renal 52.6% | A498 renal 92.3%
active: UO-31 renal -62.7% | TK-10 renal -84.6% | ACHN renal -73.6% | CAKI-1 renal -92.4% | CCRF-CEM leukemia -27.1% | MOLT-4 leukemia -32.6%

CCOC(=O)C1=C(C)NC(C)=C(C(=O)OC(C)C)C1c1cccc(C#N)c1 (stereo not given)
inactive: SK-MEL-2 melanoma 106% | EKVX NSCLC 90.7% | SN12C renal 97.8% | UO-31 renal 93.3% | TK-10 renal 106% | ACHN renal 96.7% | CAKI-1 renal 84.7% | A498 renal 83.9% | CCRF-CEM leukemia 103% | MOLT-4 leukemia 88.8%

COc1ccc(NC2=C(Br)C(=O)C(C)=C(C)C2=O)cc1OC
inactive: SK-MEL-2 melanoma 106% | EKVX NSCLC 80.8% | SN12C renal 100% | UO-31 renal 83.5% | TK-10 renal 165% | ACHN renal 99.7% | CAKI-1 renal 99.1% | A498 renal 95%
active: CCRF-CEM leukemia -27.9% | MOLT-4 leukemia -41.6%

CCc1cc(O)ccc1Nc1cc(-c2ccc(-n3cccn3)cc2)[nH]n1
inactive: SK-MEL-2 melanoma 87.3% | EKVX NSCLC 63% | SN12C renal 73.5% | UO-31 renal 50.9% | TK-10 renal 98.6% | ACHN renal 43.9% | CAKI-1 renal 44.8% | A498 renal 92.9% | CCRF-CEM leukemia 60.4% | MOLT-4 leukemia 43.6%

Cc1c(C(=O)/C=C/c2ccc(Cl)cc2)nnn1-c1ccc2oc(=O)ccc2c1
inactive: SK-MEL-2 melanoma 110% | EKVX NSCLC 91.2% | SN12C renal 92.3% | UO-31 renal 73.4% | TK-10 renal 104% | ACHN renal 94.6% | CAKI-1 renal 88.6% | A498 renal 103% | CCRF-CEM leukemia 92.3% | MOLT-4 leukemia 98.9%

O=C(CSc1nc2ccccc2c(=O)n1CCc1ccccc1)Nc1ccc(S(=O)(=O)Nc2ccc(Cl)nn2)cc1
inactive: SK-MEL-2 melanoma 111% | EKVX NSCLC 86.9% | SN12C renal 94.9% | UO-31 renal 65.1% | TK-10 renal 149% | ACHN renal 90.6% | CAKI-1 renal 75.1% | A498 renal 107% | CCRF-CEM leukemia 99.2% | MOLT-4 leukemia 99.8%

COc1ccc(/C(=N\N=C(N)N)c2ccc(Cl)cc2)cc1OC
inactive: SK-MEL-2 melanoma 99.9% | EKVX NSCLC 72.6% | SN12C renal 70.8% | UO-31 renal 83.7% | TK-10 renal 77% | ACHN renal 94.8% | CAKI-1 renal 50.1% | A498 renal 76.5% | CCRF-CEM leukemia 67.3% | MOLT-4 leukemia 52.5%

NS(=O)(=O)c1ccc(Nc2nc(N/N=C/C=C/c3ccccc3)nc(Nc3ccccc3)n2)cc1
inactive: SK-MEL-2 melanoma 45% | EKVX NSCLC 71.3% | SN12C renal 48.1% | UO-31 renal 39.6% | TK-10 renal 86.8% | ACHN renal 38.5% | CAKI-1 renal 46.1% | A498 renal 40.2% | CCRF-CEM leukemia 24.8% | MOLT-4 leukemia 12.3%

O=C(COc1ccc(/C=C2\C(=O)Nc3ccc(F)cc32)cc1)Nc1ccccc1
inactive: SK-MEL-2 melanoma 122% | EKVX NSCLC 95.8% | SN12C renal 102% | UO-31 renal 85.4% | TK-10 renal 118% | ACHN renal 93.7% | CAKI-1 renal 82.4% | A498 renal 99% | CCRF-CEM leukemia 96.9% | MOLT-4 leukemia 99.2%

Cc1[nH]c(C(=O)Nc2ccccc2OCc2cccc(C(=O)NC3CCCNC3)c2)c(Cl)c1Cl (stereo not given)
active: EKVX NSCLC -80.4% | SN12C renal -72.9% | UO-31 renal -13% | TK-10 renal -75% | ACHN renal -86.8% | CAKI-1 renal -91.3% | CCRF-CEM leukemia 2.33% | MOLT-4 leukemia -25.3%
inactive: SK-MEL-2 melanoma 102% | A498 renal 66.2%
